Bioassay records (PubChem BioAssay)
In the library only some 3.8% were active in any assay of this set; here they are far more common.
FAS-TE inh = blocks the thioesterase domain of human fatty acid synthase. P49327. recombinant FAS-TE, OMFH fluorogenic substrate, fluorescence endpoint. inhibition, % at 15 µM. 360,000 compounds, 0.67% hits;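 active means compounds whose normalised, plate-corrected inhibition of enzyme fluorescence in the single-dose primary screen is 50% or more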;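 further: 0% = DMSO with enzyme and 100% = substrate without enzyme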
aDG glyco up = alpha-DG glycosylation activation; Pro5-aDG cells, alpha-DG glycosylation AlphaScreen (IIH6); 0% Pro5, 100% B10-LARGE cell signal; activation, % at 10 µM; 360,000 compounds, 0.22% hits; AID 624168;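 active means activation of at least 8% versus controls, or a plate z-score of at least 8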;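 further: Pro5 are CHO cells carrying HIG-tagged alpha-DG that lacks glycosylation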
Cardio protect = myocardial damage modulation in H9c2 cells; protection from H2O2 cell death, % at 20 µM; H9c2 cardiomyocytes, H2O2 injury protection, ATPLite, 2 h; 360,000 compounds, 0.63% hits;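 active means compounds giving at least 50% protection of heart cells from peroxide-induced death in the single-dose screen, raw or plate-pattern-corrected value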;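 further: 0% = DMSO wells with peroxide and 100% = DMSO wells without peroxide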
MPTP inh = blocks calcium-induced mitochondrial swelling; isolated mouse mitochondria, Ca2+ swelling absorbance, 30 min; inhibition, % at 10 µM; 360,000 compounds, 1.4% hits; AID 602449;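 active means inhibition of 50% or more, scaled per plate between neutral and stimulator controls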;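 further: 0% = DMSO wells given calcium and 100% = 1 mM EGTA wells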
Yeast superoxide = lowers age-related superoxide in aged yeast cells; S. cerevisiae aged cells, superoxide DHE fluorescence; hits give low values; superoxide response (% of plate mean), % at 10 µM; 330,000 compounds, 0.18% hits;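 active means superoxide response under a set limit, about three screen SD below normal, cut at about 65% in these data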;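 further: yeast aged for seven days with compound at 30 °C before DHE staining; 100% = average MFI of all compound-treated wells on the plate with controls excluded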
Mot1-301 SUMO = SUMOylation pathway inhibition by Mot1-301 growth rescue. S. cerevisiae Mot1-301 growth rescue, ATP luminescence, 38.5C; percent above DMSO median, 100 means doubled. 320,000 compounds, 1% hits. growth rescue, % at 18.8 µM;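 active means every valid replicate shows activation above 250% relative to neutral control wells; inactive means the rest, any valid replicate at or below 250%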;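 further: OY570 slx delta 5 strain wells were the positive control but not used for scaling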
Rh123 counter = mitochondrial membrane potential, counter-screen; 5,000 compounds, 78% hits; shares compounds with MPTP inh; isolated mitochondria, Rhodamine 123 fluorescence; inhibition, % at 10 µM; in the data active means inhibition above about 22%;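 further: 0% = DMSO vehicle and 100% = positive control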
MPTP abs DR = MPTP inhibition, dose response swelling confirmation; shares compounds with MPTP inh; isolated mitochondria swelling, absorbance; IC50, µM; 780 compounds, 58% hits; AID 651561; in the data active means IC50 below about 20 µM
MPTP counter DR = counter-screen for mitochondrial permeability transition pore inhibitors, dose response. IC50, µM. shares compounds with MPTP inh. 780 compounds, 49% hits. isolated mitochondria counterscreen, fluorescence read-out; in the data active means IC50 below about 80 µM
Active calls of the source: *.

Screening N#C/C(=N\Nc1ccccc1Cl)C(=O)c1ccccc1 returned FAS-TE inh -4.6, aDG glyco up -0.2, Cardio protect -9.4, MPTP inh 91.0*, Yeast superoxide 104.9, Mot1-301 SUMO 5.5 and Rh123 counter 101.7*.
`Cn1ncc(Cl)c1C(=O)N1CCN(C(=O)c2ccco2)CC1` gave FAS-TE inh -11.9, aDG glyco up 0.0, Cardio protect 6.9, MPTP inh 73.0*, Rh123 counter -0.7, MPTP abs DR >100 and MPTP counter DR >80.
For O=C(Nc1nc2ccc(F)cc2s1)C1CCN(S(=O)(=O)c2cc([N+](=O)[O-])ccc2Cl)CC1 the results were FAS-TE inh 29.0, aDG glyco up 1.1, Cardio protect -0.4, MPTP inh 96.0*, Yeast superoxide 103.4, Mot1-301 SUMO -5.9 and Rh123 counter 84.4*.
Cc1ccc(Sc2ncccc2[N+](=O)[O-])cc1 was read as FAS-TE inh 29.6, aDG glyco up -0.1, Cardio protect -4.9, MPTP inh 0.3, Yeast superoxide 110.4 and Mot1-301 SUMO -16.0.
`Cc1nc(N2CCC(C)CC2)c2c(C)c(C(=O)Nc3ccc(C(F)(F)F)cc3)sc2n1` gave FAS-TE inh 14.3, aDG glyco up 0.9, Cardio protect -15.0, MPTP inh 87.5*, Yeast superoxide 92.7, Mot1-301 SUMO -4.5 and Rh123 counter 37.9*.
Screening O=C(C[n+]1ccccc1)Nc1cc(C(F)(F)F)ccc1Cl returned FAS-TE inh -7.7, aDG glyco up -0.1, Cardio protect 3.5, MPTP inh 4.5, Yeast superoxide 112.4 and Mot1-301 SUMO -2.6.
`O=C(NC1=NCCS1)C1CCN(S(=O)(=O)c2ccccc2C(F)(F)F)CC1` gave FAS-TE inh 2.1, aDG glyco up -0.1, Cardio protect 0.8, MPTP inh 0.1, Yeast superoxide 98.4 and Mot1-301 SUMO -16.5.
Screening COc1ccc(N(C(=O)Cn2nnc(-c3ccc(F)cc3)n2)C(C)C(=O)NC2CCCC2)cc1 (stereo not given) returned FAS-TE inh 16.0, aDG glyco up 0.0, Cardio protect 0.9, MPTP inh -0.3, Yeast superoxide 95.3 and Mot1-301 SUMO 29.3.
Screening CCOc1ccc2[nH]c3c(NCCN(C)C)ncnc3c2c1 returned FAS-TE inh -3.7, aDG glyco up 0.0, Cardio protect 0.7, MPTP inh -0.5, Yeast superoxide 77.3 and Mot1-301 SUMO 12.6.
Cc1ccc(NC(=O)c2ccccc2NS(=O)(=O)c2ccc(Cl)s2)cc1S(=O)(=O)N1CCOCC1 was read as FAS-TE inh 22.1, aDG glyco up 0.4, Cardio protect -28.1, MPTP inh 98.9*, Yeast superoxide 96.3, Mot1-301 SUMO 304.1 and Rh123 counter 77.2*.
CC1CCC(C(C)C)C(OCC(O)CNC(C)c2ccccc2)C1 (stereo not given) was read as FAS-TE inh 8.0, aDG glyco up 0.9, Cardio protect -35.4, MPTP inh 76.8*, Yeast superoxide 76.7, Mot1-301 SUMO -23.4 and Rh123 counter 24.7*.
For CCCC(=O)N1CCCC1(C)C(=O)Nc1cccc(OC(C)C)c1 (stereo not given) the results were FAS-TE inh -7.0, aDG glyco up 0.1, Cardio protect -0.4 and MPTP inh -0.6.
O=[N+]([O-])c1ccc(N/N=C/c2sc(N3CCOCC3)nc2-c2ccccc2)c(S(=O)(=O)Nc2ccccc2Cl)c1 was read as FAS-TE inh 12.0, aDG glyco up -0.7, Cardio protect -15.0, MPTP inh 91.1* and Rh123 counter 65.1*.
For Cc1cc(O)c(C(C)C)cc1NC(=O)Nc1ccc([N+](=O)[O-])cc1 the results were FAS-TE inh 8.4, aDG glyco up 0.0, Cardio protect -9.5 and MPTP inh 15.4.
For CC(C)n1cc(C(=O)NC2CC(C)(C)Cc3c2cnn3-c2ccccc2)cn1 (stereo not given) the results were FAS-TE inh -3.7, aDG glyco up -0.1, Cardio protect -0.5, MPTP inh -1.4, Yeast superoxide 100.1 and Mot1-301 SUMO 2.4.
For COc1ccc(N2C(=O)CC(Nc3ccc(C(=O)O)cc3)C2=O)cc1OC (stereo not given) the results were FAS-TE inh 0.1, aDG glyco up 0.0, Cardio protect 4.4, MPTP inh -1.1, Yeast superoxide 73.4 and Mot1-301 SUMO 11.6.
For CC(=O)c1c(C)[nH]c(C(=O)Nc2ccc(Cl)c(S(=O)(=O)N3CCOCC3)c2)c1C the results were FAS-TE inh 1.7, aDG glyco up -0.2, Cardio protect 5.5, MPTP inh 63.5*, Yeast superoxide 102.9, Mot1-301 SUMO -15.6 and Rh123 counter 79.8*.
For O=S(=O)(c1ccc(N2CCCC2)cc1)C(F)(F)F the results were FAS-TE inh 17.8, aDG glyco up 0.3, Cardio protect -16.6, MPTP inh 90.7*, Yeast superoxide 100.6, Mot1-301 SUMO 28.4 and Rh123 counter 68.1*.
Screening O=[N+]([O-])c1cc(Cl)cc(/C=N/Nc2nc3ccccc3s2)c1O returned FAS-TE inh 32.0, aDG glyco up 0.1, Cardio protect 0.1, MPTP inh 77.8*, Yeast superoxide 109.5, Mot1-301 SUMO 33.0 and Rh123 counter 78.2*.
For Cc1cccc(N=C2NC(=O)/C(=C\c3cccs3)S2)c1 the results were FAS-TE inh 3.6, aDG glyco up 1.7, Cardio protect -5.4, MPTP inh 30.8, Yeast superoxide 128.9 and Mot1-301 SUMO -8.6.
Screening Cc1csc2c(N3CCN(C(=O)Nc4ccc(OC(F)(F)F)cc4)CC3)ncnc12 returned FAS-TE inh 20.8, aDG glyco up 0.4, Cardio protect -11.4, MPTP inh 88.8*, Yeast superoxide 95.6, Mot1-301 SUMO 52.2 and Rh123 counter 72.4*.
Screening O=C1c2ccccc2C(c2nnnn2Cc2ccccc2)N1CCc1c[nH]c2ccccc12 (stereo not given) returned FAS-TE inh 0.3, aDG glyco up -0.4 and MPTP inh -2.7.
`Cc1oc2cc([N+](=O)[O-])c(O)c([N+](=O)[O-])c2c1C(=O)c1ccc(Cl)cc1` gave FAS-TE inh 9.5, aDG glyco up -0.1, Cardio protect -11.4, MPTP inh 76.1*, Yeast superoxide 128.5, Mot1-301 SUMO -12.3 and Rh123 counter 58.5*.
`CCc1nnc(N/N=C/c2ccc(N3CCC(C)CC3)c([N+](=O)[O-])c2)n1N` gave FAS-TE inh 5.0, aDG glyco up 0.4, Cardio protect -12.4, MPTP inh -0.7, Yeast superoxide 112.7 and Mot1-301 SUMO 49.3.
Screening CSCC[C@H]1COC[C@@H](Cc2ccccc2)N1c1ccccc1 returned FAS-TE inh 23.1, aDG glyco up 0.0, Cardio protect -4.3 and MPTP inh -2.5.
`CN(C)CCCN1c2ccccc2Sc2ccc(Cl)cc21` gave FAS-TE inh 0.1, aDG glyco up 0.2, Cardio protect 27.3, MPTP inh 90.6*, Yeast superoxide 120.4, Mot1-301 SUMO 200.7, Rh123 counter -16.6, MPTP abs DR 4.99* and MPTP counter DR >80.
